Test results published in PubChem BioAssay AID2185 (Vanderbilt High Throughput Screening Facility, 2009).
Entries with a potency or affinity are not part of this list. A number with no mark means an inactive call. No rule for the calls is given here.

biological target: Metabotropic glutamate receptor 4 (Rattus norvegicus) (UniProt P31423); assay: PubChem AID 2185; conditions: HEK/GIRK cells expressing rat mGluR4, thallium flux PAM; active compounds read high
Sequence (P31423 whole entry, looked up): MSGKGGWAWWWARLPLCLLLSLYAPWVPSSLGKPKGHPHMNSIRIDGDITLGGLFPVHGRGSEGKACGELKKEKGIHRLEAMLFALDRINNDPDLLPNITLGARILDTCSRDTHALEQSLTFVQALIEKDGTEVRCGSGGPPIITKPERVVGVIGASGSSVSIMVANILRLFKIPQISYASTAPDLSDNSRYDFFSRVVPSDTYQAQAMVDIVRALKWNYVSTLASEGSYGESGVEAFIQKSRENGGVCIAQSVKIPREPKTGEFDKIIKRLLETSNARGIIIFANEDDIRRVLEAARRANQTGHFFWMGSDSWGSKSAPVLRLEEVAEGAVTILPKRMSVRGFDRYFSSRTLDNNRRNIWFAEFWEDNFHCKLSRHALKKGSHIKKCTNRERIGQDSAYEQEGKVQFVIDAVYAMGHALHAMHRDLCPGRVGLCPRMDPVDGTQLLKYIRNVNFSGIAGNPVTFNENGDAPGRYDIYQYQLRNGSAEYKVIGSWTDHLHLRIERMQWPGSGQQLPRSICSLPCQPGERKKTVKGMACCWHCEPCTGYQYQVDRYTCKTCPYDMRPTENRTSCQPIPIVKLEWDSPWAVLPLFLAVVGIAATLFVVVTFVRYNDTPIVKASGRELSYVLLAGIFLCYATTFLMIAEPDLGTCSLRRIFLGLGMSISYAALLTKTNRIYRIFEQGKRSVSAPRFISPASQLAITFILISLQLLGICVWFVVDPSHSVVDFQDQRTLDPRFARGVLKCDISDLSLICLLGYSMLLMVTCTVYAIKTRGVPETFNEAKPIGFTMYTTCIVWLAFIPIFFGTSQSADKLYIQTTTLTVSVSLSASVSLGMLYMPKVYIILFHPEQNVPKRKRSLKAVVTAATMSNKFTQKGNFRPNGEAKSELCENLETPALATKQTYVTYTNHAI

SMILES | % glutamate max [%]
O=C(Nc1cccc(C(F)(F)F)n1)c1ccccn1 | 25.1
O=C(Nc1ccc(N2CCCS2(=O)=O)cc1)c1ccccn1 | 30.1
COc1cc(NC(=O)c2ccccn2)ncn1 | 25.5
